Assay results from PubChem BioAssay (Tox21).
Records with an inconclusive call do not appear. The source made the active and inactive calls. Unless noted, calls come from the whole dose curve; as a rule, active = well fitted curve in the direction sought with a large enough effect in the repeat runs; inconclusive = weak or mixed curves; inactive = no such curve, though single readings can be large; an effect the other way counts as inactive or inconclusive.

Key:
[1] = A CellTox Green Cytotoxicity Assay to monitor cytotoxicity in HEK293 cells - 16 hour (AID 1224888); note: nearly all actives have a fitted effect of over 35% in size
Method in brief: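 Cytotoxicity was tracked continuously in HEK293 cells by a DNA-binding dye excluded from viable cells. Compounds were transferred in DMSO 5 h after seeding; fluorescence was recorded at intervals up to 40 h.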

[2] = qHTS RealTime-Glo MT Cell Viability Assay in HepG2 cells - 0 hour (AID 1224889); note: nearly all actives have a fitted effect of over 50% in size
Method in brief: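 HepG2 cells were seeded at 600 cells/well together with NanoLuc luciferase and a cell-permeant prosubstrate, preincubated 5 h at 37 C/5% CO2, then pin-dosed with compounds in DMSO. Nonlytic luminescence from viable cells was read at each time point.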

[3] = A CellTox Green Cytotoxicity Assay to monitor cytotoxicity in HepG2 cells - 8 hour (AID 1224890); note: nearly all actives have a fitted effect of over 45% in size
Method in brief: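 Real-time, homogeneous cytotoxicity readout: dead-cell DNA staining by CellTox Green in HepG2 monolayers, fluorescence measured at timed intervals up to 40 h of continuous compound exposure.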

[4] = qHTS assay to identify small molecule antagonists of the estrogen receptor alpha (ER-alpha) signaling pathway using the BG1 cell line in the presence of 0.1 nM 17-beta-estradiol - cell viability counter screen (AID 1259241); note: nearly all actives have a fitted effect of over 40% in size
Method in brief: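 Viability in VM7Luc4E2 cells after 22 hr compound exposure under 0.1 nM 17beta-estradiol stimulation, by CellTiter-Fluor.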

[5] = qHTS assay to identify small molecule antagonists of the androgen receptor (AR) signaling pathway using the MDA cell line in the presence of 0.5 nM R1881 - cell viability counter screen (AID 1259242); note: nearly all actives have a fitted effect of over 45% in size
Method in brief: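 Cytotoxicity toward MDA-kb2 cells is measured by CellTiter-Fluor live-cell protease fluorescence after 16 hr compound exposure at 37C in the presence of 0.5 nM R1881 stimulator.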

[6] = target: Estrogen receptor (Homo sapiens) (UniProt P03372); assay: qHTS assay to identify small molecule antagonists of the estrogen receptor alpha (ER-alpha) signaling pathway using the BG1 cell line in the presence of 0.1 nM 17-beta-estradiol (AID 1259244); note: nearly all actives have a fitted effect of over 50% in size
Method in brief: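 After 5 days in hormone-depleted medium (charcoal-stripped serum, no phenol red), VM7Luc4E2 cells were seeded, incubated 24 h, then co-treated with compound and 0.1 nM (final) estradiol for 22 h before luminescence detection.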

[7] = qHTS assay to identify small molecule HDAC inhibitors (AID 1259364); note: top concentration of the series differs between compounds; nearly all actives have a fitted effect of over 45% in size
Method in brief: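 Homogeneous cell-based luminescent assay of endogenous class I/II HDAC activity; HCT-116 cells, 2 h compound exposure, 30 min HDAC-Glo development at RT.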

[8] = qHTS assay to identify small molecule HDAC inhibitors - cell viability counter screen (AID 1259365); note: series mostly up to about 92 µM; nearly all actives have a fitted effect of over 50% in size
Method in brief: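 Cytotoxicity was gauged in wild-type HCT-116 cells after a brief 2hr treatment with DMSO-dissolved compounds at 37C and 5% CO2, using CellTiter-Glo luminescence developed for 30min at room temperature.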

[9] = qHTS assay to identify small molecule phospholipidosis (PLD) inducers (AID 1259344; active = well fitted curve in the direction sought with a large enough effect; an effect the other way counts as inactive or inconclusive)
Method in brief: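 HepG2 cells grown on collagen I take up LipidTOX Red while exposed to compound for 24 h; after fixation they are imaged at 20x and pit metrics are extracted.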

Measured: Potency

Chain of Estrogen receptor (Homo sapiens) (P03372 whole entry, looked up): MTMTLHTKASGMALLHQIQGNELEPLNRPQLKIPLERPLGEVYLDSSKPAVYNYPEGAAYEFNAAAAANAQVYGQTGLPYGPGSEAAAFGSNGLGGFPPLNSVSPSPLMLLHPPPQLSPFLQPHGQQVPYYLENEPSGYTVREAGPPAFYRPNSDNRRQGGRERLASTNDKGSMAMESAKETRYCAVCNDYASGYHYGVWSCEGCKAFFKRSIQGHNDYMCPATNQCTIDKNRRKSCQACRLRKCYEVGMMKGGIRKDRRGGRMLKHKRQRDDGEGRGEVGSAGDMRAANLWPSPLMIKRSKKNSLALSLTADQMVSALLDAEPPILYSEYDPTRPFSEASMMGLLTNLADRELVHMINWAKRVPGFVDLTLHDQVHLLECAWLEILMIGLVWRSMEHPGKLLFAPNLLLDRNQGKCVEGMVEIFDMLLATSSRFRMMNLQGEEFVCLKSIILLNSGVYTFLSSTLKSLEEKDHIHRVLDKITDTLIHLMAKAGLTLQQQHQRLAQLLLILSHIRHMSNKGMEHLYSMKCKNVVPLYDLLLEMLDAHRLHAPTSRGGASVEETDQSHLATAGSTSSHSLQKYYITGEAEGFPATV

CCCCCCCCCCCCCCBr
not listed: [9]
inactive: all other assays above

Cc1ccc(O)c([N+](=O)[O-])c1
not listed: [9]
inactive: all other assays above

CCCCCCCCCCCCCC(=O)OCC
not listed: [9]
inactive: all other assays above

C=CCCCCCCCCOC(C)=O
not listed: [7] | [9]
inactive: all other assays above

CC(C)(C)c1ccc(C(=O)CCCCl)cc1
not listed: [7] | [9]
inactive: all other assays above

CC(CC(=O)Cl)CC(C)(C)C (stereo not drawn)
not listed: [7] | [9]
inactive: all other assays above

c1coc(Cn2cccc2)c1
not listed: [9]
inactive: all other assays above

CC(C)c1cc(C(C)C)cc(C(C)C)c1
not listed: [7] | [9]
inactive: all other assays above

CCN(CC)CC
not listed: [7] | [9]
inactive: all other assays above

CCc1ccc(CC)cc1
not listed: [9]
inactive: all other assays above

COCCCOc1cc(C[C@@H](C[C@H](N)[C@@H](O)C[C@H](C(=O)NCC(C)(C)C(N)=O)C(C)C)C(C)C)ccc1OC
not listed: [9]
inactive: all other assays above

CC1(C)S[C@@H]2[C@H](NC(=O)Cc3ccccc3)C(=O)N2[C@H]1C(=O)O (tested in a mixture with another compound)
not listed: [5] | [8]
inactive: all other assays above

CN(C)CCc1c[nH]c2ccc(C[C@H]3COC(=O)N3)cc12
not listed: [5]
inactive: all other assays above

CCOc1ccccc1OCCN[C@H](C)Cc1ccc(OC)c(S(N)(=O)=O)c1
not listed: [6]
inactive: all other assays above

CC(C)(Sc1cc(C(C)(C)C)c(O)c(C(C)(C)C)c1)Sc1cc(C(C)(C)C)c(O)c(C(C)(C)C)c1
not listed: [6] | [9]
inactive: all other assays above

Cc1ccc(O)c(C(=O)c2ccccc2)c1
not listed: [6] | [9]
inactive: all other assays above

CNCCc1ccccn1
not listed: [6]
inactive: all other assays above
